Laboratory results from PubChem BioAssay (EPA / NIEHS).
Where “and” joins values, the source holds several entries; their conditions need not be identical. Identical values can stand only once. Results filed as inconclusive are left out. Calls of active or inactive are those of the source. How the source made its calls: active means hit-call score of the fitted dose curve at least 0.9, where 1 is the maximum; inconclusive means response in the unintended direction; inactive means score below 0.9.

Experiment: CCTE_Shafer_MEA_acute_AB: CCTE's Alamar Blue Assay for Cytotoxicity in the Neural Acute Assay, Shafer Lab (AID 2284069);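 further: active compounds lower the viability signal compared with DMSO wells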
Protocol: CCTE_Shafer_MEA_acute assay is conducted using Axion Biosystems 48 well microelectrode array (MEA) plates and Maestro recording system. Each well of the MEA plate contains a grid of 16 microelectrodes embedded in the culture surface. Electrically active cells, such as neurons, can be cultured over the electrodes, and electrical activity in these cells can be recorded extracellularly. The spontaneous firing of neurons is captured from each electrode on a microsecond timescale providing both temporally and spatially precise data. […] The CCTE_Shafer_MEA_acute assay uses primary cultures of rat cortical neurons. As these cultures mature over time, neural networks develop functional activity and form cohesive networks in which electrical activity can be highly coordinated. Baseline 40-minute recordings are made on days post-plating 13 or 15, followed by a secondary 40-minute recording after chemical exposure.CCTE_Shafer_MEA_acute_AB is a component of the CCTE_Shafer_MEA_acute assay. It measures the resazurin reduction using fluorescence.Data from the assay component CCTE_Shafer_MEA_acute_AB was analyzed into 1 assay endpoint. This assay endpoint, CCTE_Shafer_MEA_acute_AB, was analyzed in the positive analysis fitting direction relative to DMSO as the negative control and baseline of activity. Using a type of viability reporter, loss-of-signal activity can be used to understand cell viability.
Metabolic activity was determined using the CellTiter Blue (CTB) assay (Promega Cat. #8081), following the manufacturer's instructions with the following modifications. Following the removal of the 50 uL sample for the LDH assay, 450 uL of media was removed from each well and replaced with 200 uL of fresh media containing a 1:6 dilution of CTB reagent for the determination of metabolic activity. Fluorescence was measured in a Fluorostar Optima fluorimeter using an excitation wavelength of 544 nm and an emission wavelength of 590 nm.

Structure (SMILES)	outcome	AC50
CCCCOC(=O)c1ccccc1C(=O)OCc1ccccc1	inactive	
O=C(N[C@H](c1ccccc1)[C@@H]1CN2CCC1CC2)c1c(Cl)ccc(C(F)(F)F)c1Cl	inactive	
CCC[CH2][Sn]([Cl])([CH2]CCC)[CH2]CCC		1.92 µM (active) and 3.06 µM (active)
C[N+](C)(C)CC1CO1 (stereo not drawn)	inactive	
Cc1ccc(N)c(N)c1	inactive	
c1ccc(NNc2ccccc2)cc1	inactive	
CCN(CC)N=O	inactive	
CC(C)COC(=O)c1ccccc1C(=O)OCC(C)C	inactive	
Clc1ccc(C(c2ccc(Cl)cc2)C(Cl)Cl)cc1	inactive	
CC(C)(C)C(O)(CCc1ccc(Cl)cc1)Cn1cncn1 (stereo not drawn)	inactive	
CCCCCOC(=O)c1ccccc1C(=O)OCCCCC	inactive	
N#CC(Br)Br	inactive	
O=[N+]([O-])C(Br)(CO)CO		26.9 µM (active)
ClCCOCCCl	inactive	
O=P(OCCCl)(OCCCl)OCCCl	inactive	
CCN(CC)CCO	inactive	
[Cl-].[Cl-].[Hg+2]		32.6 µM (active)
Clc1ccc(C(c2ccc(Cl)cc2)C(Cl)(Cl)Cl)cc1	inactive	
CC(C)(O)c1cnn2c(-c3ccc(F)c(-c4c(F)cccc4C#N)c3)cnc2n1	inactive	
CC(C)(OOC(C)(C)c1ccccc1)c1ccccc1	inactive	
ClC1=C(Cl)C2(Cl)C3C(Cl)C=CC3C1(Cl)C2(Cl)Cl (stereo not drawn)	inactive	
CCCCCCCCn1sccc1=O	inactive	
O=[N+]([O-])c1ccc(Oc2ccc(Cl)cc2Cl)cc1	inactive	
O=Cc1ccco1	inactive	
COC(=O)Nc1nc2ccccc2[nH]1	inactive	
Cc1cc(N=Nc2ccccc2C)ccc1N	inactive	
c1ccc(N=Nc2ccccc2)cc1	inactive	
CCC(C)c1ccc(O)cc1 (stereo not drawn)	inactive	
